Laboratory results reported in PubChem BioAssay (NCI).
About 83,000 compounds went through this panel and 20% of them were active in at least one assay; those are over-represented in the sample as a whole.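 Results are percent growth after 48 hours of single-concentration exposure. 100 means growth as in untreated cells, lower positive values show inhibition; negative values down to -100 show cell death.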 Values without a mark were called inactive. Active and inactive are the calls of the source. How the source made its calls: active means growth percent below 10; inactive means the rest.

The compounds below were run on HL-60(TB) leukemia (assay: NCI-60 one-dose screen, 48 h (100 = growth as untreated, 0 = no growth, -100 = all killed)). Settings: 10 µM unless noted.

Row | SMILES | growth
1 | COC(=O)c1cc2c(/C=C3/NC(=S)NC3=O)coc2n1C | 100%
2 | O=S(=O)(Nc1cc(F)cc(F)c1)c1ccc(-c2cnc(C3CC3)o2)cc1 | 9.05% (active)
3 | CCCCCCCCCCCCOC(=O)/C=C\C(=O)NC(N)=O | 52.3%
4 | COc1cnc2c(c1)C(=O)c1c-2n(CCCN2CCC(O)CC2)c(=O)c2cc(F)ccc12 | -8.3% (active)
5 | CN(C)c1ccc2cc(-c3ccccc3F)c(N)nc2c1 | 5.36% (active)
6 | c1ccc(-c2nnc(Nc3nnc(-c4ccccc4)s3)s2)cc1 | 103%
7 | CCOC(=O)c1c2c(n3ccc(NC(=O)CCN(CC)CC)cc13)C(=O)c1ncccc1C2=O | -48.5% (active)
8 | CO[C@H]1CC(O[C@@H]2/C(C)=C/C[C@@H]3C[C@@H](C[C@]4(C=C[C@H](C)[C@@H](C5CCCCC5)O4)O3)OC(=O)[C@@H]3C=C(C)[C@@H](O)[C@H]4OC/C(=C\C=C\[C@@H]2C)[C@]43O)O[C@@H](C)C1O[C@H]1C[C@H](OC)[C@@H](O)[C@H](C)O1 (stereo not given in full) | -50.5% (active)
9 | O=C(NC1CCNCC1)c1[nH]ncc1NC(=O)c1c(Cl)cccc1Cl | -31.8% (active)
10 | OCc1cc(CN2CCCCC2)c(O)c2ncccc12 | 33.2%
11 | CC(=O)N1C/C(=C/c2ccc(Cl)cc2)C(=O)/C(=C/c2ccc(Cl)cc2)C1 | 4.97% (active)
12 | Cc1ccc(Cc2c(C=O)nc(N)[nH]c2=O)c2ccccc12 | 36.1%
13 | CN(C)c1ccc(Nc2c3ccccc3nc3ccccc23)cc1 | -2.21% (active)
14 | CCCCCCCCCCCC(=O)OC(C)C(=O)NCCCC (stereo not given) | 99.4%
15 | Cc1c(Cl)cc(-n2c(=O)c3ccccc3c3ccccc3c2=O)cc1Cl | 90.8%
16 | CC12CCCC(CC(=O)c3[nH]c4ccccc4c31)C2 (stereo not given) | -0.598% (active)
17 | CNC(=O)c1c(NC(=O)c2ccc(C(C)C)cc2)sc2c1CCC(=O)C2 | -13.9% (active)
18 | NC(N)=N/N=C(/c1ccccc1)c1ccc(F)cc1 | -70.6% (active)
19 | COc1ccc(-n2c(=O)c3ccccc3n(Cc3ccc(C(=O)NO)cc3)c2=O)cc1 | -4.17% (active)
20 | Cn1cc(-c2noc(-c3cn(C)c4ncccc34)n2)c2cc(Cl)ccc21 | 80.2%

Row | SMILES | growth
21 | c1ccc(-c2nc3nonc3nc2-c2ccccc2)cc1 | 85.3%
22 | CCCCN(Cc1ccc(C(=O)NO)cc1)C(=O)Nc1ccc(OCCCCCCCCCn2cc(CCCCC(=O)N[C@H](C(=O)N3C[C@H](O)C[C@H]3C(=O)NCc3ccc(-c4scnc4C)cc3)C(C)(C)C)nn2)cc1 | 21.6%
23 | CN1CCN(C(=O)c2cc(-c3ccc4ncnc(N5CCc6cc(F)c(Cl)cc65)c4c3)cnc2N)CC1 | -32.5% (active)
24 | O=C(/C=C/c1cccc(Cl)c1)c1ccc(Nc2nc(Nc3ccc(F)cc3)nc(Nc3ccc(Cl)cc3)n2)cc1 | 52.8%
25 | CN(C)CC1CCCCCC(CN(C)C)C1=O (stereo not given) | 26%
26 | COc1cccc(/C=C/C(=O)c2cc3c(N)c(C(=O)Nc4cccc5ccccc45)sc3nc2C)c1 | 3.98% (active)
27 | Cn1cc(-c2csc(-c3cn(CCNC(=O)OC(C)(C)C)c4ccc(F)cc34)n2)c2cccnc21 | 42.7%
28 | Cc1ccccc1NC(=O)N/C(N)=N/c1nc2ccccc2s1 | -23.2% (active)
29 | CC(=O)N[C@H](C(=O)N[C@@H](CCCNC(=N)N)C(=O)N[C@@H](CCCCN)C(=O)N[C@@H](CCCNC(=N)N)C(=O)N[C@]1(C)CCCCCC/C=C\CCC[C@@](C)(C(=O)N[C@@H](CCCNC(=N)N)C(=O)N[C@@H](CCC(=O)O)C(=O)N[C@@H](CC(C)C)C(=O)N[C@H](C(=O)N[C@@H](CCC(=O)O)C(N)=O)C(C)C)NC(=O)[C@H](CCC(N)=O)NC(=O)[C@H](CC(C)C)NC(=O)[C@H](CC(C)C)NC(=O)[C@H](CCCNC(=N)N)NC(=O)[C@H](CCCNC(=N)N)NC(=O)[C@H](CC(C)C)NC1=O)C(C)C | 15.9%
30 | Nc1nc(N)c(N=Nc2ccccc2)c(-c2ccccc2)n1 | 71.4%
31 | CC(C)(C)c1cc(Cl)c(O)c(CNCCO)c1 | 117%
32 | CCCCCCCCCCC/C=C\C[C@H](O)C/C=C1/C(=O)C=C[C@@H]1C/C=C\CCCC(=O)OC | -20% (active)
33 | COc1cc([C@@H]2c3cc4c(cc3[C@H](SC(=N)N)[C@H]3COC(=O)[C@H]23)OCO4)cc(OC)c1OC | -18.8% (active)
34 | CC(C)(C)n1cc(-c2ccnc(NCCCNS(=O)(=O)c3cccc4ccccc34)c2)c(-c2cccc(O)c2)n1 | 25.4%
35 | COc1cc(/C=C2\C=C(c3ccccc3)N(CCc3ccccc3)C2=O)cc(OC)c1OC | 80.3%
36 | COc1cc(N2C(=O)[C@H](c3ccccc3)C2c2ccc(SC)cc2)cc(OC)c1OC (stereo not given in full) | -45.7% (active)
37 | CN1CCC(=C2c3ccccc3C=Cc3ccccc32)CC1 | 85.1%
38 | O=C1c2cc3c(cc2-c2c1c1ccc(Cl)cc1c(=O)n2CCCn1ccnc1)OCO3 | -29.1% (active)
39 | CCCCCCCC/C=C/CCCCCCCC1=NCC[N+]1(CCO)CCO | 31.7%
40 | COc1ccccc1N1CCN(CCCOc2ccc(OCCCN3CCN(c4ccccc4OC)CC3)c(C(=O)c3cc(OC)c(OC)c(OC)c3)c2)CC1 | 101%
